This passage reports growth results from PubChem BioAssay (NCI).

The panel holds about 83,000 compounds, 20% with a hit somewhere; the sample as a whole holds those more often.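 How to read the values: 0–100, growth inhibition (40 = 60% inhibited); 0, no net growth; -100 to 0, cell death (-40 = 40% of starting cells died; -100 = all dead).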 Unmarked numbers belong to inactive results. Activity calls are given as the source filed them. Rule for the calls: active = growth percent below 10; inactive = the rest.

Among the test systems are RPMI-8226 leukemia; OVCAR-8 ovarian; OVCAR-5 ovarian; OVCAR-4 ovarian; SK-OV-3 ovarian; IGROV1 ovarian; OVCAR-3 ovarian; HS 578T breast; NCI/ADR-RES ovarian; T-47D breast; BT-549 breast; MDA-MB-435 melanoma; SW-620 colon; MCF7 breast; HCT-116 colon; HCC-2998 colon; KM12 colon.
Common to all, as to assay: NCI-60 one-dose screen, 48 h (100 = growth as untreated, 0 = no growth, -100 = all killed)
Holding throughout (details): 10 µM unless noted

With `CCn1c2c(c3ccccc31)SC1c3cccn3CCN1C2=S` (stereo not drawn), the growth was 76.7% in the assay on RPMI-8226 leukemia; 94.4% in the assay on OVCAR-8 ovarian; 104% with OVCAR-5 ovarian; 54.5% with OVCAR-4 ovarian; 99.9% in the assay on SK-OV-3 ovarian; 80% with IGROV1 ovarian. For the same molecule, the growth was 100% with OVCAR-3 ovarian; 81.2% in the assay with HS 578T breast; 102% in the assay on NCI/ADR-RES ovarian; 41.9% in the assay with T-47D breast; 140% in the assay on BT-549 breast; 91.5% in the assay with MDA-MB-435 melanoma. Besides, the growth was 95.2% in the assay with SW-620 colon; 53.8% with MCF7 breast; 98.2% in the assay with HCT-116 colon; 99.6% in the assay with HCC-2998 colon; 96.4% in the assay on KM12 colon.

For `CC(c1cc(Cl)ccc1O)c1cc(Cl)ccc1O`, the growth in the assay on RPMI-8226 leukemia was 20.9%; with OVCAR-8 ovarian it was 46.5%; with OVCAR-5 ovarian it was 70.7%; in the assay with OVCAR-4 ovarian, 39.3%; in the assay with SK-OV-3 ovarian it was 27.3%; in the assay on IGROV1 ovarian it was -7.07% (active). Besides, the growth with OVCAR-3 ovarian was 28.2%; with HS 578T breast, 10.6%; in the assay on NCI/ADR-RES ovarian it was -1.24% (active); in the assay on T-47D breast it was 89.9%; with BT-549 breast, 44.7%; in the assay on MDA-MB-435 melanoma, -2.51% (active). The growth was 30.6% with SW-620 colon; 20.1% in the assay on MCF7 breast; 15.2% in the assay on HCT-116 colon; 63% with HCC-2998 colon; 31.8% in the assay on KM12 colon.

As for `O=C(CCc1nnc(SCc2ccccc2)s1)c1nc2ccccc2[nH]1`, the growth is 82.9% in the assay with RPMI-8226 leukemia; 98.7% in the assay on OVCAR-8 ovarian; 99.2% with OVCAR-5 ovarian; 85.7% with OVCAR-4 ovarian; 103% in the assay on SK-OV-3 ovarian; 103% in the assay on IGROV1 ovarian. Besides, the growth in the assay with OVCAR-3 ovarian was 106%; in the assay with HS 578T breast it was 106%; in the assay on NCI/ADR-RES ovarian it was 87.1%; in the assay with T-47D breast it was 95%; in the assay on BT-549 breast, 108%; in the assay on MDA-MB-435 melanoma, 102%. Moreover, the growth in the assay on SW-620 colon was 107%; in the assay with MCF7 breast, 92.1%; in the assay with HCT-116 colon, 95%; in the assay with HCC-2998 colon, 101%; in the assay with KM12 colon it was 110%.

`O=C(Nc1ccc(OCc2nnc(-c3ccccc3)o2)c(F)c1)Nc1ccc(Cl)c(C(F)(F)F)c1`: the growth with RPMI-8226 leukemia was -21% (active); with OVCAR-8 ovarian, 24.5%; in the assay with OVCAR-5 ovarian, 64.5%; in the assay on OVCAR-4 ovarian, 26.8%; in the assay with SK-OV-3 ovarian it was 52.4%; in the assay with IGROV1 ovarian, 36.3%. Further, the growth in the assay with OVCAR-3 ovarian was 15.4%; in the assay on HS 578T breast, 35.6%; with NCI/ADR-RES ovarian, 17.8%; with T-47D breast, 14.9%; with BT-549 breast, 68.3%; with MDA-MB-435 melanoma, 27.5%. Also, the growth was 17.6% in the assay on SW-620 colon; 8.14% (active) with MCF7 breast; 9.64% (active) with HCT-116 colon; 14.4% in the assay on HCC-2998 colon; 1.65% (active) with KM12 colon.

In the case of `COc1cc(C2CC(c3ccc(C)cc3)=NN2C(C)=O)ccc1Oc1ccnc2cc(Cl)ccc12` (stereo not drawn), the growth in the assay with RPMI-8226 leukemia was 83.8%; in the assay on OVCAR-8 ovarian it was 63.1%; with OVCAR-5 ovarian, 92%; with OVCAR-4 ovarian, -15.8% (active); in the assay on SK-OV-3 ovarian, 13.5%; in the assay with IGROV1 ovarian, 81.2%. For the same molecule, the growth in the assay on OVCAR-3 ovarian is 29.1%; in the assay on HS 578T breast it was 7.55% (active); in the assay with NCI/ADR-RES ovarian it was 54.6%; in the assay with T-47D breast, 62.2%; with BT-549 breast, 59.1%; in the assay with MDA-MB-435 melanoma it was 100%. Moreover, the growth in the assay with SW-620 colon was 66.3%; in the assay with MCF7 breast, 73.6%; with HCT-116 colon it was 52.8%; in the assay with HCC-2998 colon, 83.3%; with KM12 colon, 85.3%.

Turning to `Nc1ccc2c3c(cccc13)-c1ccccc1-2`, the growth in the assay on RPMI-8226 leukemia is 33.9%; with OVCAR-8 ovarian it was 99.1%; in the assay on OVCAR-5 ovarian, 99.8%; in the assay on OVCAR-4 ovarian it was 86.1%; in the assay on SK-OV-3 ovarian it was 99.6%; in the assay with IGROV1 ovarian, 84%. Besides, the growth in the assay with OVCAR-3 ovarian is 88.4%; in the assay on HS 578T breast, 89.2%; with NCI/ADR-RES ovarian, 95.2%; in the assay with T-47D breast, 92.3%; in the assay on BT-549 breast, 71%; with MDA-MB-435 melanoma, 96.5%. Moreover, the growth in the assay on SW-620 colon is 102%; with MCF7 breast it was 88.8%; in the assay on HCT-116 colon, 92.2%; in the assay with HCC-2998 colon it was 103%; in the assay with KM12 colon, 87.8%.

In the case of `Clc1cccc(Cc2cn3cc(-c4ccccc4)nc3s2)c1`, the growth in the assay on RPMI-8226 leukemia was 41.3%; with OVCAR-8 ovarian, 53.4%; with OVCAR-5 ovarian, 34.1%; in the assay with OVCAR-4 ovarian, 46.8%; with SK-OV-3 ovarian, 93.8%; in the assay on IGROV1 ovarian it was 64.8%. The growth is 73.6% with OVCAR-3 ovarian; 76.8% in the assay with HS 578T breast; 60.2% with NCI/ADR-RES ovarian; 11.5% in the assay on T-47D breast; 77.5% in the assay with BT-549 breast; 33.1% in the assay with MDA-MB-435 melanoma. Also, the growth with SW-620 colon is 30.2%; in the assay with MCF7 breast it was 21.1%; in the assay with HCT-116 colon it was 42.6%; in the assay with HCC-2998 colon, 17.7%; with KM12 colon, 12.1%.

For the molecule `CCN(CC)CCCNCCCNc1cc(OC)cc2cccnc12`, the growth was 81.3% in the assay on RPMI-8226 leukemia; 88.8% in the assay on OVCAR-8 ovarian; 94.5% in the assay with OVCAR-5 ovarian; -62.3% (active) in the assay with OVCAR-4 ovarian; 111% with SK-OV-3 ovarian; 73.9% in the assay on IGROV1 ovarian. The growth is 32.8% in the assay with OVCAR-3 ovarian; 94.9% with HS 578T breast; 93.2% in the assay on NCI/ADR-RES ovarian; 64.7% with T-47D breast; 100% in the assay with BT-549 breast; 103% in the assay on MDA-MB-435 melanoma. The growth in the assay on SW-620 colon is 38.7%; in the assay with MCF7 breast it was -46.8% (active); with HCT-116 colon, 86.5%; in the assay on HCC-2998 colon, 83.7%; in the assay on KM12 colon it was 78.8%.

For `COc1ccc(-c2oc3cc(O)c(OC)c(O)c3c(=O)c2OC)cc1O`, the growth is 12.3% in the assay with RPMI-8226 leukemia; 25.3% with OVCAR-8 ovarian; 57% in the assay on OVCAR-5 ovarian; 65.6% in the assay with OVCAR-4 ovarian; 24.5% in the assay with SK-OV-3 ovarian; 12.2% with IGROV1 ovarian. For the same molecule, the growth with OVCAR-3 ovarian is -40.1% (active); with HS 578T breast, -27.4% (active); with NCI/ADR-RES ovarian it was -4.16% (active); in the assay with T-47D breast, 53.1%; with BT-549 breast, -4.89% (active); in the assay on MDA-MB-435 melanoma, -45.9% (active). For the same molecule, the growth was 19.2% in the assay on SW-620 colon; 19% in the assay on MCF7 breast; 2.2% (active) in the assay with HCT-116 colon; 90.1% with HCC-2998 colon; 2.13% (active) with KM12 colon.
